According to PubChem BioAssay (NCATS):
Inconclusive results are not listed. Calls of active or inactive are those of the source. Calls come from the whole dose curve; as a rule, active = well fitted curve in the direction sought with a large enough effect; inconclusive = small, poorly fitted or top-dose-only effect, or another doubt; inactive = no such curve, though single readings can be large; an effect the other way counts as inactive or inconclusive.

What was measured:
[1] = target: Calcium and integrin-binding protein 1 (Homo sapiens) (UniProt Q99828); experiment: Primary qHTS for Identification of Calcium Integrin Binding Protein 1 (CIB1) Competitor (AID 1508620);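 note: GST tagged CIB1 binding a fluorescein labelled alphaIIb integrin peptide tracer; top concentration of the series differs between compounds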
In short: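 Fluorescence polarization competition: GST-tagged CIB1 (1 uM final) preincubated with compound 15 min at room temperature, then FITC-labelled alphaIIb peptide (100 nM final) added. After 15 min at room temperature, polarization read at Ex 480/Em 540.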

[2] = Primary qHTS for inhibitors of nuclear receptor binding SET domain protein 2 (NSD2) in an isogenic RCH-ACV NSD2 p.E1099K mutant (9B) (AID 1645876); note: nearly all actives have a fitted effect of over 70% in size
[3] = Primary qHTS for inhibitors of nuclear receptor binding SET domain protein 2 (NSD2) in an RCH-ACV wild type WT cells (2C) (AID 1645877); note: nearly all actives have a fitted effect of over 70% in size
% is set by controls: 0 for no effect and ±100 for the full control effect.

Calcium and integrin-binding protein 1 (Homo sapiens), sequence (Q99828 whole entry, looked up): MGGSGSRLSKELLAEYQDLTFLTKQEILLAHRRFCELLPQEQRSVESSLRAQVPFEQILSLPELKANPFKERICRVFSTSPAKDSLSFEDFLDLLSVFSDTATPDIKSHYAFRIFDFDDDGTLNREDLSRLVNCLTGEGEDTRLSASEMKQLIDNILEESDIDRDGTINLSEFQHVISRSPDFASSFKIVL

COC1OC(O)C2(CCC3(O2)C(C)CC2OC(=O)C4(C)CCCC3(C)C24)C1O (stereo not given)
inactive: Potency [1] | Potency [2] | Potency [3]

CCC/C=C/C=C/C1CC(O)C(O)C(=O)C1CO (stereo not given)
inactive: Potency [1] | Potency [2] | Potency [3]

COc1cc(/C=C/C(=O)O[C@@H]2C[C@](O)(C(=O)O)C[C@@H](O)[C@H]2O)ccc1O
inactive: Potency [1] | Potency [2] | Potency [3]

COc1cc(C(=O)OC[C@H]2O[C@@H](OC(C)(C)C(=O)O)[C@H](O)[C@@H](O)[C@@H]2O)cc(OC)c1O
inactive: Potency [1] | Potency [2] | Potency [3]

NC(Cc1c[nH]c2ccc(O)cc12)C(=O)O (stereo not given)
inactive: Potency [1] | Potency [2] | Potency [3]

COC(O)(CC(C)C)C1Oc2cc(C)[nH]c(=O)c2O1 (stereo not given)
inactive: Potency [1] | Potency [2] | Potency [3]

CC/C=C\CC1C(CC(=O)O)CCC1OC1OC(CO)C(O)C(O)C1O (stereo not given)
inactive: Potency [1] | Potency [2] | Potency [3]

CC(/C=C/C=C(\C)C(=O)O[C@@H]1O[C@H](CO[C@@H]2O[C@H](CO)[C@@H](O)[C@H](O)[C@H]2O)[C@@H](O)[C@H](O)[C@H]1O)=C\C=C\C=C(C)\C=C\C=C(/C)C(=O)O[C@@H]1C[C@](O)(C(=O)O)C[C@@H](O)[C@H]1OC(=O)/C=C/c1ccc(O)c(O)c1
inactive: Potency [1] | activity change, negative = viability loss [2] -6.13% [at 9.23 µM] | activity change, negative = cell killing [3] -16.8% [at 9.23 µM]

CC(C)(CC(=O)N1CCCC1)NCC(=O)N1C[C@@H](F)C[C@H]1C#N
inactive: Potency [1] | Potency [2] | Potency [3]

COC(=O)c1ccc(OC)cc1O[C@@H]1O[C@H](CO[C@@H]2OC[C@@H](O)[C@H](O)[C@H]2O)[C@@H](O)[C@H](O)[C@H]1O
inactive: Potency [1] | Potency [2] | Potency [3]

CC(C)=CC1C[C@](C)(O)[C@@H]2[C@H]3CCC4[C@@]5(C)CC[C@H](O[C@@H]6OC[C@H](O)[C@H](O[C@@H]7O[C@H](CO[C@@H]8O[C@H](CO)[C@@H](O)[C@H](O)[C@H]8O)[C@@H](O)[C@H](O)[C@H]7O)[C@H]6O[C@@H]6O[C@@H](C)[C@H](O)[C@@H](O)[C@H]6O)C(C)(C)[C@@H]5CC[C@@]4(C)[C@@]34CO[C@@]2(C4)O1 (stereo not given in full)
inactive: Potency [1] | activity change, negative = viability loss [2] -4.74% [at 9.23 µM] | activity change, negative = cell killing [3] 3.17% [at 9.23 µM]

C/C=C(\C)C(=O)OCC1OC(OC2OC(CO)C(O)C(O)C2O)C(O)C(O)C1O (stereo not given)
inactive: Potency [1] | Potency [2] | Potency [3]

CC1(C)CC[C@]2(C(=O)O[C@@H]3O[C@H](CO)[C@@H](O)[C@H](O)[C@H]3O)CC[C@]3(C)C(=CCC4[C@@]5(C)CC[C@H](OC6OC(C(=O)O)C(OC7OC(CO)C(O)C(O)C7O)C(O)C6O)C(C)(C)C5CC[C@]43C)C2C1 (stereo not given in full)
inactive: Potency [1] | activity change, negative = viability loss [2] -8.98% [at 9.23 µM] | activity change, negative = cell killing [3] -22.4% [at 9.23 µM]

CC(=O)O[C@@H]1[C@@H](O)[C@H](C)O[C@@H](O[C@H]2[C@@H]3C=CO[C@@H](O[C@@H]4O[C@H](CO)[C@@H](O)[C@H](O)[C@H]4OC(C)=O)[C@@H]3[C@@]3(CO)O[C@@H]23)[C@@H]1OC(=O)/C=C/c1ccc(O)cc1
inactive: Potency [1] | Potency [2] | Potency [3]

O=S(=O)(O)c1ccc(Nc2ncnc3c2ncn3[C@@H]2O[C@H](CO)[C@@H](O)[C@H]2O)cc1
inactive: Potency [1] | Potency [2] | Potency [3]

COc1cc(CC2COC(c3ccc(OC4OC(CO)C(O)C(O)C4O)c(OC)c3)C2CO)ccc1O (stereo not given)
inactive: Potency [1] | Potency [2] | Potency [3]

CC(C)(O)/C=C/C(=O)[C@](C)(O)[C@H]1[C@H](O)C[C@@]2(C)[C@@H]3CC=C4[C@@H](C=C(O[C@@H]5O[C@H](CO)[C@@H](O)[C@H](O)[C@H]5O)C(=O)C4(C)C)[C@]3(C)C(=O)C[C@]12C
inactive: Potency [1] | Potency [2] | Potency [3]

CC1(C)C[C@H](O)C[C@@]2(C)[C@H]1[C@H](O)C=C1COC(=O)[C@@]12O
inactive: Potency [1] | Potency [2] | Potency [3]

O=C(O)CCc1c(C(=O)O)[nH]c2cc(Cl)cc(Cl)c12
inactive: Potency [1] | Potency [2] | Potency [3]

C[C@@H]1O[C@@H](O[C@H]2[C@@H]3C=CO[C@@H](O[C@@H]4O[C@H](CO)[C@@H](O)[C@H](O)[C@H]4O)[C@@H]3[C@@]3(CO)O[C@@H]23)[C@H](OC(=O)/C=C/c2ccc(O)cc2)[C@H](O)[C@H]1O
inactive: Potency [1] | Potency [2] | Potency [3]

CC(=O)OC[C@@]12C(=O)C[C@@H](C)[C@]3(C[C@@H](c4ccoc4)OC3=O)[C@H]1CC[C@H](OC(C)=O)[C@]21CO1
inactive: Potency [1] | Potency [2] | Potency [3]

CCC(C)/C=C(C)/C=C/C1=CC2=C(Cl)C(=O)C(C)(OC(C)=O)C(=O)C2=CN1CCCCC(N)C(=O)O (stereo not given)
inactive: Potency [1] | Potency [2] | Potency [3]

C=CC(C)(CC/C=C(\C)C(=O)OC[C@H]1O[C@@H](OC(C)(C=C)CC/C=C(\C)C(=O)O[C@H]2[C@H](O)[C@@H](O)[C@H](OC(C)(C=C)CC/C=C(\C)C(=O)O)O[C@@H]2CO)[C@H](O)[C@@H](O)[C@@H]1O)O[C@@H]1O[C@H](CO)[C@@H](O)[C@H](O)[C@H]1O (stereo not given in full)
inactive: Potency [1] | activity change, negative = viability loss [2] -1.17% [at 9.23 µM] | outcome [3] inactive [at 9.23 µM]

COC(=O)C1=CO[C@@H](O[C@@H]2O[C@H](CO)[C@@H](O)[C@H](O)[C@H]2O)[C@@H]2[C@@H](C)[C@@H](OC(=O)/C=C/c3ccccc3)[C@@H](O)[C@H]12
inactive: Potency [1] | Potency [2] | Potency [3]

COC(=O)C(CC1(O)c2ccccc2N2C(=O)C(CC(C)C)NC21)n1cnc2ccccc2c1=O (stereo not given)
inactive: Potency [1] | Potency [2] | Potency [3]
